Read-out in assay [1]: Matrix Metallopeptidase 9 (MMP9), MMP9 (gene 4318)
The experiment in a line: BSK_KF3CT_MMP9: BioMAP Diversity Plus: KF3CT Assay for Matrix Metallopeptidase 9 (MMP9) Biomarker Activity (AID 2283074).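 On AC50: MMP9 protein level quantified by ELISA in the co-culture.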 The conditions noted are these: primary human keratinocytes with fibroblasts; actives raise or lower the signal. The procedure, abridged: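 ELISA read-out of MMP-9 at 24 h post-dosing in a co-culture of human skin keratinocytes and foreskin fibroblasts. Gain or loss of signal was fitted in both directions against DMSO.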

Read-out in assay [2]: urokinase plasminogen activator (uPA), PLAU (gene 5328)
The experiment in a line: BSK_KF3CT_uPA: BioMAP Diversity Plus: KF3CT Assay for urokinase plasminogen activator (uPA) Biomarker Activity (AID 2283075). To be noted: primary human keratinocytes with fibroblasts; actives raise or lower the signal. The gist of the method:
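Skin co-culture (keratinocytes + foreskin fibroblasts), human primary; 24 h post-dose; uPA by ELISA; gain/loss fit vs DMSO baseline.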

Read-out in assay [3]: CD40, CD40 (gene 958)
Put plainly: BSK_LPS_CD40: BioMAP Diversity Plus: LPS Assay for CD40 Biomarker Activity (AID 2283076). To be noted: primary human HUVEC with PBMC; actives raise or lower the signal. The procedure, abridged: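 HUVEC plus PBMC co-culture stimulated with LPS; CD40 quantified by ELISA 24 h after compound dosing. Fitting was bidirectional relative to DMSO. SRB staining of parallel cultures flagged overt cytotoxicity.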

Read-out in assay [4]: E-selectin (Homo sapiens) (UniProt P16581)
The experiment in a line: BSK_LPS_Eselectin: BioMAP Diversity Plus: LPS Assay for Eselectin Biomarker Activity (AID 2283077). To be noted: primary human HUVEC with PBMC; actives raise or lower the signal. The gist of the method: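 Human umbilical vein endothelial cells co-cultured with PBMC under LPS stimulation; cell-surface E-selectin measured by ELISA 24 h after dosing. Change in either direction versus DMSO, with SRB total-protein staining in parallel cultures for cytotoxicity.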

Read-out in assay [5]: Interleukin-8 (IL8), CXCL8 (gene 3576)
Put plainly: BSK_LPS_IL8: BioMAP Diversity Plus: LPS Assay for Interleukin-8 (IL8) Biomarker Activity (AID 2283078). The conditions noted are these: primary human HUVEC with PBMC; actives raise or lower the signal. The gist of the method: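 Human umbilical vein endothelial cells co-cultured with PBMC, LPS-stimulated, exposed to compound for 24 h. IL-8 quantified by ELISA; fitted in both directions against DMSO, with SRB total-protein staining of parallel cultures for cytotoxicity.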

Assay [6] in a line: BSK_LPS_SRB: Viability Assessment in the BioMAP Diversity Plus: LPS Assay (AID 2283079).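 Further: total protein by sulforhodamine B absorbance as a cytotoxicity measure; measured one day after compound addition.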 To be noted: primary human HUVEC with PBMC. The gist of the method: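 Co-culture of human umbilical vein endothelial cells and PBMC, read 24 h after dosing. Total protein by 0.1% SRB staining after 10% TCA fixation, absorbance at 560 nm; bidirectional fit against DMSO.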
Read-out in assay [7]: Monocyte Chemoattractant Protein-1 (MCP1), CCL2 (gene 6347)
Put plainly: BSK_LPS_MCP1: BioMAP Diversity Plus: LPS Assay for Monocyte Chemoattractant Protein-1 (MCP1) Biomarker Activity (AID 2283081).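 On AC50: secreted MCP-1 protein quantified by ELISA in culture supernatant.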 To be noted: primary human HUVEC with PBMC; actives raise or lower the signal. The gist of the method: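 Human umbilical vein endothelial cells co-cultured with PBMC, LPS-stimulated; secreted MCP-1 measured by ELISA 24 h after compound addition. Bidirectional curve fitting against DMSO baseline; SRB total-protein staining in parallel cultures for cytotoxicity.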

The nature of assay [8]: BSK_LPS_PGE2: BioMAP Diversity Plus: LPS Assay for Prostaglandin E2 (PGE2) Biomarker Activity (AID 2283082). To be noted: primary human HUVEC with PBMC; actives raise or lower the signal. The gist of the method: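 PGE2 release measured by ELISA in an LPS-activated co-culture of human umbilical vein endothelial cells and peripheral blood mononuclear cells, read at 24 h post-dosing. DMSO served as baseline for bidirectional curve fitting.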

Read-out in assay [9]: Macrophage colony-stimulating factor (MCSF), CSF1 (gene 1435)
Put plainly: BSK_LPS_MCSF: BioMAP Diversity Plus: LPS Assay for Macrophage colony-stimulating factor (MCSF) Biomarker Activity (AID 2283083). The conditions noted are these: primary human HUVEC with PBMC; actives raise or lower the signal. The gist of the method:
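HUVEC–PBMC co-culture, M-CSF measured by ELISA 24 h after chemical dosing. Fitted in both directions relative to DMSO as negative control; overt cytotoxicity assessed by SRB total-protein staining in parallel cultures.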

Read-out in assay [10]: Tissue Factor, F3 (gene 2152)
Put plainly: BSK_LPS_TissueFactor: BioMAP Diversity Plus: LPS Assay for Tissue Factor Biomarker Activity (AID 2283084). The conditions noted are these: primary human HUVEC with PBMC; actives raise or lower the signal. The gist of the method: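 Human umbilical vein endothelial cells co-cultured with PBMC were dosed with compound. Cell-surface CD142 was measured by ELISA 24 h later. Activity was fitted bidirectionally against DMSO, with SRB total-protein staining in parallel cultures for cytotoxicity.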

Read-out in assay [11]: Tumor necrosis factor (Homo sapiens) (UniProt P01375)
Put plainly: BSK_LPS_TNFa: BioMAP Diversity Plus: LPS Assay for Tumour Necrosis Factor alpha (TNFa) Biomarker Activity (AID 2283085). The conditions noted are these: primary human HUVEC with PBMC; actives raise or lower the signal. The procedure, abridged: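 TNFa was quantified by ELISA in LPS-activated co-cultures of human endothelial cells and PBMC, 24 h post-dosing. Both increases and decreases versus DMSO were fitted.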

Read-out in assay [12]: CD38, CD38 (gene 952)
Put plainly: BSK_SAg_CD38: BioMAP Diversity Plus: SAg Assay for CD38 Biomarker Activity (AID 2283087). The conditions noted are these: primary human HUVEC with PBMC; actives raise or lower the signal. The gist of the method:
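CD38 quantified by ELISA (fluorescence) in a superantigen-activated endothelial cell–PBMC co-culture at 24 h post-dose. Activity fitted in both directions relative to DMSO; parallel SRB and Alamar Blue cytotoxicity read-outs.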

Read-out in assay [13]: CD40, CD40 (gene 958)
The experiment in a line: BSK_SAg_CD40: BioMAP Diversity Plus: SAg Assay for CD40 Biomarker Activity (AID 2283088). To be noted: primary human HUVEC with PBMC; actives raise or lower the signal. The gist of the method: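 HUVEC plus PBMC co-culture, superantigen-activated, with CD40 read by ELISA 24 h after dosing. Curves fitted in both directions against DMSO. Overt cytotoxicity checked by parallel SRB total-protein staining.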

Read-out in assay [14]: CD69, CD69 (gene 969)
Put plainly: BSK_SAg_CD69: BioMAP Diversity Plus: SAg Assay for CD69 Biomarker Activity (AID 2283089). To be noted: primary human HUVEC with PBMC; actives raise or lower the signal. The gist of the method:
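Values derive from bidirectional fitting relative to DMSO vehicle. Cells: umbilical vein endothelium plus peripheral blood mononuclear cells, treated 24 h before fluorescent ELISA for CD69.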

Read-out in assay [15]: Monocyte Chemoattractant Protein-1 (MCP1), CCL2 (gene 6347)
Put plainly: BSK_SAg_MCP1: BioMAP Diversity Plus: SAg Assay for Monocyte Chemoattractant Protein-1 (MCP1) Biomarker Activity (AID 2283090). To be noted: primary human HUVEC with PBMC; actives raise or lower the signal. The gist of the method:
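Values derive from bidirectional fitting of ELISA-measured MCP1 against DMSO controls. Readings were taken 24 h after dosing human vascular endothelial cells co-cultured with peripheral blood mononuclear cells under superantigen stimulation.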

Read-out in assay [16]: E-selectin (Homo sapiens) (UniProt P16581)
The experiment in a line: BSK_SAg_Eselectin: BioMAP Diversity Plus: SAg Assay for Eselectin Biomarker Activity (AID 2283091). The conditions noted are these: primary human HUVEC with PBMC; actives raise or lower the signal. The gist of the method:
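Human umbilical vein endothelial cells co-cultured with peripheral blood mononuclear cells, SAg system. E-selectin is measured by ELISA 24 h after dosing and fitted bidirectionally against DMSO. Cytotoxicity is checked by SRB staining of parallel cultures.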

Read-out in assay [17]: Monokine induced gamma interferon (MIG), CXCL9 (gene 4283)
The experiment in a line: BSK_SAg_MIG: BioMAP Diversity Plus: SAg Assay for Monokine induced gamma interferon (MIG) Biomarker Activity (AID 2283092). The conditions noted are these: primary human HUVEC with PBMC; actives raise or lower the signal. The procedure, abridged: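 Values reflect bidirectional fitting of ELISA-measured MIG against DMSO vehicle, taken 24 h after dosing of a co-culture of human umbilical vein endothelial cells and peripheral blood mononuclear cells.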

Assay [18] in a line: BSK_SAg_PBMCCytotoxicity: PBMC Cytotoxicity Assessment in the BioMAP Diversity Plus: SAg Assay (AID 2283093).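 Further: fitted both ways against DMSO so a hit may be loss or gain of signal.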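 On AC50: PBMC superantigen activated with SEB plus TSST-1 one hour after compound addition.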 To be noted: primary human HUVEC with PBMC. The gist of the method:
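PBMC viability by Alamar Blue reduction, fluorescence read at 546/580 nm after 6 h dye exposure. Cells were dosed 1 h before SEB plus TSST-1 activation (20 ng/mL final each), then held 90 h; endothelial/PBMC human co-culture.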

Read-out in assay [19]: Vascular cell adhesion molecule 1 (VCAM1), VCAM1 (gene 7412)
Put plainly: BSK_LPS_VCAM1: BioMAP Diversity Plus: LPS Assay for Vascular cell adhesion molecule 1 (VCAM1) Biomarker Activity (AID 2283086). The conditions noted are these: primary human HUVEC with PBMC; actives raise or lower the signal. The gist of the method: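 VCAM-1 quantified by ELISA in an LPS-activated co-culture of human endothelial cells and peripheral blood mononuclear cells, read 24 h post-treatment. Fitted in both directions versus DMSO; parallel SRB staining flags overt cytotoxicity.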

Activity calls are given as the source filed them. How the source made its calls: active means hit-call score of the fitted dose curve at least 0.9, where 1 is the maximum; inactive means score below 0.9.

The text below walks through data of PubChem BioAssay (EPA / NIEHS).

E-selectin (Homo sapiens), sequence (P16581 whole entry, looked up): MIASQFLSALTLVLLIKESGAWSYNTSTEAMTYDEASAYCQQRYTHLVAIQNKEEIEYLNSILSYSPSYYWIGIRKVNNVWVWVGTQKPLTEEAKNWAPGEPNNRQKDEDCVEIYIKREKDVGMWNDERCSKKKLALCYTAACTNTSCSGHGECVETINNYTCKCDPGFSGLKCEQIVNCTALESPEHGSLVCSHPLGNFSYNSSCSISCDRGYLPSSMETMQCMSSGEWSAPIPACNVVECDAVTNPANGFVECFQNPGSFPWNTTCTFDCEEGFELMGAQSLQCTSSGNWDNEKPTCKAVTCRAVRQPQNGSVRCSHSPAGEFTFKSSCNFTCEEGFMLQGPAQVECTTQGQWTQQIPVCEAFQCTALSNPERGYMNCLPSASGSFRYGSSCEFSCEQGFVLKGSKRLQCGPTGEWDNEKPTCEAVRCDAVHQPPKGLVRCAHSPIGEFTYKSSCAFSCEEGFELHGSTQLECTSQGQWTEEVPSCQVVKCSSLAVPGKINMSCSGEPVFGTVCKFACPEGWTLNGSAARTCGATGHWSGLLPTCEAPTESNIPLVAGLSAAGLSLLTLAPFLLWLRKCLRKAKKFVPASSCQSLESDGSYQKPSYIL
Tumor necrosis factor (Homo sapiens), sequence (P01375 whole entry, looked up): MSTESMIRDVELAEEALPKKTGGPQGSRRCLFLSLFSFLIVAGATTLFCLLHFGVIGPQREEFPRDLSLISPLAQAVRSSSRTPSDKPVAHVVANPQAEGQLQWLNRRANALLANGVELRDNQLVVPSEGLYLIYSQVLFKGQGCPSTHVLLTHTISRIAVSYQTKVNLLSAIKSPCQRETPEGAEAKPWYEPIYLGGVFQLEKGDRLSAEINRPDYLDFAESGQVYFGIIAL

On to `Oc1cccc2cccnc12`, for which the half-maximal activity concentration (AC50) in assay [1] was 2.46 µM (active); in assay [2] it was 2.74 µM (active); in assay [8], 11.4 µM (active); in assay [16], 2.77 µM (active); in [18], 3.57 µM (active). The outcome in assay [3], in assay [4], in assay [5], in assay [6], in assay [7] and in assay [9] was inactive. In addition, the outcome in assay [10], in assay [11], in [12], in assay [13], in assay [14] and in assay [15] was inactive. Further, in assay [17], the outcome was inactive.
Consider `C[C@]12CCC(=O)C[C@@H]1CC[C@@H]1[C@@H]2CC[C@]2(C)[C@@H](O)CC[C@@H]12`, for which the result in assay [1], in assay [2], in assay [3], in [5], in assay [8] and in [10] was inactive. The outcome in assay [11], in assay [12], in [13], in assay [14], in assay [16] and in [17] was inactive. In addition, the result in assay [18] was inactive. Moreover, the AC50 is 28.1 µM (active) in assay [4]; 19.8 µM (active) in assay [6]; 26 µM (active) in [7]; 19 µM (active) in [9]; 29 µM (active) in assay [19]; 28.2 µM (active) in assay [15].
Regarding `CC(C)(OO)c1ccccc1`, the outcome in [1], in assay [2], in assay [3], in [4], in assay [5] and in assay [6] was inactive. In addition, the result in assay [7], in assay [8], in assay [9], in assay [10], in assay [11] and in assay [12] was inactive. Besides, the result in [13], in [14], in [15], in [16], in assay [17] and in assay [18] was inactive.
